The source of these data is PubChem BioAssay.

A short description of assay [1]: A549 cell viability effects, profiling panel, calcein-AM fluorescence, 48 h, basal (AID 1162). Also: test concentration not given here. To be noted: higher = more signal.
A short description of assay [2]: adipocyte viability effects, profiling panel, cell-based, 3T3-L1 adipocytes, calcein-AM fluorescence, 48 h, basal (AID 1163). Also: test concentration not given here. To be noted: 3T3-L1 adipocytes viability, higher = more signal.
A short description of assay [3]: HepG2 cell viability effects, profiling panel, calcein-AM fluorescence, 48 h, basal (AID 1164). Also: test concentration not given here. As to conditions: higher = more signal.
Assay [4] can be described thus: MM1S cell viability effects, profiling panel, calcein-AM fluorescence, 48 h, basal (AID 1165).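 Also: viability of MM1S multiple myeloma cells under basal unstimulated conditions; test concentration not given here.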 To be noted: higher = more signal.
Assay [5] in a line: basal RPMI8226 viability, no added stimulus, profiling panel, cell-based, calcein-AM fluorescence, 48 h, PK04 Diversity Set (AID 1166).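 Also: cells grown under basal conditions without added stimulus; test concentration not given here.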 As to conditions: RPMI8226 myeloma viability, higher = more signal.
The nature of assay [6]: basal HepG2 mitochondrial membrane potential changes, profiling panel, cell-based, JC-1 fluorescence, 24 h, 100 nL compound (AID 1167). Also: test concentration not given here. To be noted: higher = more signal.
Assay [7] is described as follows: basal 3T3-L1 adipocyte mitochondrial potential changes, profiling panel, cell-based, JC-1 fluorescence, 3T3-L1 adipocytes, 24 h, 100 nL compound (AID 1168). Also: test concentration not given here. To be noted: JC-1 mitochondrial fluorescence, higher = more signal, called active from +8 up or from −8 down.
Assay [8] in a line: basal RPMI8226 mitochondrial membrane potential changes, profiling panel, cell-based, JC-1 fluorescence, 24 h, 100 nL compound (AID 1169). Also: test concentration not given here. As to conditions: RPMI8226 myeloma, JC-1 mitochondrial potential fluorescence, higher = more signal.
Assay [9] is described as follows: basal MM1S mitochondrial membrane potential changes, profiling panel, cell-based, JC-1 fluorescence, 24 h, 100 nL compound (AID 1170). Also: test concentration not given here. As to conditions: higher = more signal.
Assay [10] in a line: A549 lung cancer cell viability effects, profiling panel, resazurin fluorescence, 24 h, PK04 Diversity Set (AID 1171). Also: test concentration not given here. As to conditions: higher = more signal, called active from +8 up or from −8 down. In general terms: Resazurin is reduced to fluorescent resorufin, in cell work by metabolically active cells.
Assay [11] in a line: HepG2 liver cancer cell viability effects, profiling panel, resazurin fluorescence, 24 h, PK04 Diversity Set (AID 1172). Also: test concentration not given here. To be noted: higher = more signal.
Assay [12] in a line: basal S. cerevisiae growth modulation, no modifier, primary screen, OD600, strain BY4716, 24 h, basal condition (AID 1173). As to conditions: OD600, 24 h, higher = more signal, called active from +8 up or from −8 down.
Assay [13] can be described thus: MM1S myeloma cell viability, profiling panel, resazurin fluorescence, basal, 24 h, PK04 Diversity Set (AID 1174).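 Also: MM1S multiple myeloma cell line; test concentration not given here.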 As to conditions: higher = more signal, called active from +8 up or from −8 down.
Assay [14] concerns the target Dihydroorotate dehydrogenase (quinone), mitochondrial (Plasmodium falciparum (isolate 3D7)) (UniProt Q08210). The assay can be described thus: PfDHODH enzyme inhibitors, primary screen, biochemical, C-terminal His tag, absorbance 600 nm (AID 1175).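 Also: recombinant parasite enzyme with a five histidine tag at its C terminus; test concentration not given here.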 To be noted: DCIP absorbance 600 nm, higher = more signal, called active from +8 up or from −8 down.
Assay [15] in a line: P. aeruginosa biofilm formation inhibitors, primary screen, strain PAO1, LB-PBS medium, absorbance 600 nm (AID 1176). Also: test concentration not given here. To be noted: P. aeruginosa PAO1 growth/biofilm, A600, 12 h; higher = more signal.
Assay [16] is described as follows: S. cerevisiae RM11-1a growth modifiers, primary screen, strain RM11-1a, OD600, basal, 24 h (AID 1177).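 Also: cultures grown under basal conditions with no added stressor; test concentration not given here.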 As to conditions: OD600, 24 h, higher = more signal, called active from +8 up or from −8 down.
Assay [17] in a line: E. coli acrAB mutant growth effects, primary screen, E. coli filamentation inducers, strain DRC39, OD650, 24 h (AID 1178).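 Also: growth measured as culture turbidity by optical density at 650 nm; test concentration not given here.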 To be noted: higher = more signal, called active from +8 up or from −8 down.
Assay [18] can be described thus: E. coli acrAB mutant growth effects, primary screen, E. coli filamentation inducers, strain DRC39, OD650, 48 h (AID 1179).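 Also: screen aims at cell division blockers that make cells filament.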 To be noted: E. coli DRC39 delta-acrAB growth, higher = more signal, called active from +8 up or from −8 down.
Assay [19] is described as follows: RPMI8226 myeloma cell viability, profiling panel, resazurin fluorescence, basal, 24 h, PK04 Diversity Set (AID 1180).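 Also: RPMI8826 multiple myeloma cell line at 5000 cells per well; test concentration not given here.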 As to conditions: higher = more signal.
The target of assay [20] is E3 ubiquitin-protein ligase XIAP (Homo sapiens) (UniProt P98170). The assay can be described thus: XIAP binders, primary screen, biophysical, small-molecule microarray, fluorescence 635 nm (AID 1181).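 Also: score merges 667 nm emission and signal to noise over triplicate slides.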 To be noted: small-molecule microarray binding, higher = more signal.

Molecules are shown by their SMILES. Active and inactive are the calls of the source. Unless noted, no rule for the calls is given here.

E3 ubiquitin-protein ligase XIAP (Homo sapiens), sequence (P98170 whole entry, looked up): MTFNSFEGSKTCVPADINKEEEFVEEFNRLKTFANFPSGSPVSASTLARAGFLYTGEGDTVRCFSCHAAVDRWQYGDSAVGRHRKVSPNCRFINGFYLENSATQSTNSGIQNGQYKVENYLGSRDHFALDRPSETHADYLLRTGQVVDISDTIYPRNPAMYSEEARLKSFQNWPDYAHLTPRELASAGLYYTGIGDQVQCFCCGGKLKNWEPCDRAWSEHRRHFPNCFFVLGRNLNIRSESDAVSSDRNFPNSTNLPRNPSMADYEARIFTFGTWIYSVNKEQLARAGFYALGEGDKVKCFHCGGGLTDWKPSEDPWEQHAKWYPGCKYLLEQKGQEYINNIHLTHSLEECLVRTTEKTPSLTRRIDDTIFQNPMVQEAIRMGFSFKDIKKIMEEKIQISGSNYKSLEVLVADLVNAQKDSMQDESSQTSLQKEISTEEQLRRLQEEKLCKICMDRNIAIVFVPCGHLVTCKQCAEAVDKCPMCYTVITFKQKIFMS
Dihydroorotate dehydrogenase (quinone), mitochondrial (Plasmodium falciparum (isolate 3D7)), sequence (Q08210 whole entry, looked up): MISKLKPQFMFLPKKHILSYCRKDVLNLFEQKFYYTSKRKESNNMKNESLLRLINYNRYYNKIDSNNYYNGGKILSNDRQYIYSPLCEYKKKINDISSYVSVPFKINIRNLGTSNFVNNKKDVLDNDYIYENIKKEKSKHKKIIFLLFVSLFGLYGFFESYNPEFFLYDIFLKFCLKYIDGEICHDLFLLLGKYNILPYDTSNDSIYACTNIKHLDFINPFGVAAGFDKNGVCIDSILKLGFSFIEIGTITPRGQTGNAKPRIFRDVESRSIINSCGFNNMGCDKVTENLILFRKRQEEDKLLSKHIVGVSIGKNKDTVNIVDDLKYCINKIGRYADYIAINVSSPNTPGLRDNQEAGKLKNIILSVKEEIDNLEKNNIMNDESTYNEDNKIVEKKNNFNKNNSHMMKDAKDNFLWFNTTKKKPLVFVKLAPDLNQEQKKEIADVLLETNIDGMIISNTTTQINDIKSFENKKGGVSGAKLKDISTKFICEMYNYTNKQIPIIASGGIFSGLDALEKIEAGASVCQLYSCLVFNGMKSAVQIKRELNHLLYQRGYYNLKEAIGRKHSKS

In the case of `C[C@@H](OCc1ccccc1)C1NC(=O)[C@@]23C(=O)N[C@@H](Cc4ccccc4)C2[C@H](C)[C@@]2(C)O[C@H]2C3/C=C/C/C=C\CNC(=O)CNC1=O` (stereo not given in full), the z-score is 0.758 in assay [1]; 1.41 in assay [2]; -0.762 in assay [3]; 0.125 in [4]; -1.25 in [5]; -0.332 in [6]. In addition, the z-score in assay [7] is -0.475 (inactive); in assay [8] it was 0.158; in assay [9], 0.146; in [10], -0.694 (inactive); in [11], -0.816; in assay [12], -0.303 (inactive). Also, the z-score in assay [13] was -0.555 (inactive); in [15], 0.662 (inactive); in [16] it was -0.509 (inactive); in assay [17], 0.0899 (inactive); in [18], -0.754 (inactive); in assay [19], -0.724. Moreover, the composite z-score is -0.402 (inactive) in [14] and -0.0351 in assay [20].
For `CN1C(=O)C2C=CC(C(O)Cc3ccccc3)N(N(c3ccccc3)c3ccccc3)C2C1=O` (stereo not given), the z-score in assay [1] is 1.02; in assay [2], -1.5; in [3], 1.35; in [4], -0.64; in assay [5] it was 0.0338; in [6], 1.37. For the same molecule, the z-score in [7] is -0.833 (inactive); in assay [8] it was 0.257; in [9] it was -0.871; in assay [10] it was -0.69 (inactive); in assay [11] it was -0.567; in [12], -0.519 (inactive). The z-score in [13] was -1.62 (inactive); in [15], 0.543 (inactive); in assay [16], 0.303 (inactive); in [17], -0.804 (inactive); in assay [18] it was -0.233 (inactive); in assay [19], -0.855. Further, the composite z-score is -0.443 (inactive) in assay [14] and 0.0918 in [20].
As to `C=CC[C@@H](OC(=O)Nc1ccc(OC)cc1)c1ccc(OCCO)cc1`, the z-score in [1] was -0.176; in assay [2] it was 0.048; in assay [3], 0.587; in [4] it was -1.2; in assay [5], -2.53; in assay [6] it was -1.92. Further, the z-score is -0.451 (inactive) in [7]; -0.052 in assay [8]; 0.19 in assay [9]; 0.213 (inactive) in assay [10]; -0.197 in assay [11]; -3.85 (inactive) in [12]. In addition, the z-score in [13] was -0.561 (inactive); in assay [15], 0.438 (inactive); in assay [16], -0.373 (inactive); in assay [17], 0.411 (inactive); in [18] it was -0.103 (inactive); in assay [19] it was -0.365. The composite z-score was 0.251 (inactive) in [14] and 0.206 in [20].
For the molecule `Cc1ccc(F)cc1S(=O)(=O)N[C@@H]1CCN(Cc2ccc(Oc3ccccc3)cc2)C1`, the z-score in assay [1] was -1.26; in assay [2], -0.119; in assay [3], -1.25; in [4] it was -3.43; in assay [5], -3.16; in assay [6], 0.998. Also, the z-score in [7] is 0.546 (inactive); in assay [8], -1.19; in [9], -2.3; in assay [10], -0.214 (inactive); in [11], -0.971; in [12] it was -17.3 (active). The z-score was -0.627 (inactive) in assay [13]; -0.177 (inactive) in assay [15]; -9.2 (active) in assay [16]; -5.2 (inactive) in assay [17]; -4.66 (inactive) in [18]; -0.942 in assay [19]. Also, the composite z-score is 0.255 (inactive) in assay [14] and -0.13 in [20].
With `[N-]=[N+]=Nc1ccccc1[C@@H]1OC(c2ccc(OCCCO)cc2)=N[C@]1(CCS(=O)(=O)c1ccccc1)C(=O)NCCN1CCOCC1`, the z-score is 0.652 in [1]; 1.37 in assay [2]; -0.229 in [3]; 0.351 in [4]; -1.58 in assay [5]; 0.0652 in assay [6]. Moreover, the z-score in [7] is -0.783 (inactive); in assay [8] it was -0.465; in [9], -1.2; in [10] it was 0.465 (inactive); in assay [11], -0.376; in [12], -1.32 (inactive). Moreover, the z-score is -0.195 (inactive) in [13]; 0.236 (inactive) in assay [15]; -0.309 (inactive) in [16]; 0.833 (inactive) in assay [17]; -0.278 (inactive) in assay [18]; -0.659 in [19]. Besides, the composite z-score in [14] is 0.313 (inactive); in assay [20], -0.34.
For `CCOC(=O)C[C@H]1[C@H](OC(=O)Cc2ccc3c(c2)OCO3)[C@@H](NC(=O)Cc2ccc(OC)cc2)c2cc(OCCCO)ccc2N1C(=O)c1ccccc1`, the z-score in assay [1] is 0.208; in [2], -0.0437; in assay [3] it was 0.547; in assay [4], 1.08; in assay [5], 0.192; in assay [6], 0.873. The z-score is -1.1 (inactive) in assay [7]; 0.192 in assay [8]; -0.606 in [9]; -0.0709 (inactive) in assay [10]; -0.174 in assay [11]; -0.0578 (inactive) in [12]. Moreover, the z-score was -0.727 (inactive) in assay [13]; -0.218 (inactive) in assay [15]; 0.42 (inactive) in assay [16]; -0.296 (inactive) in assay [17]; 0.386 (inactive) in [18]; 0.66 in [19]. Moreover, the results for the composite z-score in assay [14] and in assay [20] were 0.0225 (inactive) and -0.406, respectively.
For `O=C1O[C@@H](c2ccccc2)[C@@H](c2ccccc2)N2[C@@H](c3ccccc3OCCO)[C@]3(C(=O)Nc4ccc(C#CCCO)cc43)[C@@H](C(=O)Nc3nc4ccccc4s3)[C@H]12`, the z-score in assay [1] was 1.02; in [2] it was 0.0714; in assay [3], 0.702; in [4], -0.264; in assay [5], -1.55; in assay [6], -2.29. For the same molecule, the z-score was 0.856 (inactive) in assay [7]; -1.13 in assay [8]; -1.33 in assay [9]; 0.2 (inactive) in assay [10]; -0.0116 in [11]; 0.282 (inactive) in assay [12]. Moreover, the z-score in assay [13] is -0.095 (inactive); in assay [15], 0.986 (inactive); in assay [16] it was 2.39 (inactive); in assay [17], -0.233 (inactive); in assay [18], 0.695 (inactive); in [19] it was -0.226. Also, the composite z-score in assay [14] is -0.176 (inactive); in [20], -0.145.
`CC=CC(O)C1C=CC2C(=O)N(C)C(=O)C2N1N1CCCCC1` (stereo not given): the z-score in assay [1] is -0.0516; in assay [2] it was -2.06; in [3] it was -0.843; in [4], -0.714; in [5], -0.922; in [6], -1.52. Besides, the z-score in assay [7] is -1.36 (inactive); in assay [8], -0.615; in assay [9], -0.00172; in assay [10] it was -0.232 (inactive); in [11], -0.245; in [12] it was 0.383 (inactive). Besides, the z-score in assay [13] is -0.986 (inactive); in assay [15], 0.378 (inactive); in assay [16], -0.714 (inactive); in [17], -1.07 (inactive); in [18], -0.923 (inactive); in assay [19], -1.36. For the same molecule, the composite z-score in assay [14] is -0.811 (inactive); in assay [20], -0.114.
For `NCCCCCCNC(=O)[C@@H]1C[C@@H]2C(=O)N3CCC[C@H]3C(=O)N2[C@@H]1c1ccc(O)cc1`, the z-score in assay [1] is -0.428; in assay [2], 0.548; in [3], 0.442; in assay [4] it was -0.0269; in assay [5] it was -0.292; in [6], -0.0719. The z-score in [7] was -0.202 (inactive); in assay [8], 0.0552; in assay [9], 0.0553; in assay [10], -0.578 (inactive); in assay [11], -0.0529; in assay [12], -0.547 (inactive). In addition, the z-score was -0.233 (inactive) in assay [13]; -0.282 (inactive) in [15]; -0.407 (inactive) in [16]; -0.188 (inactive) in assay [17]; -0.196 (inactive) in [18]; -0.134 in assay [19]. The results for the composite z-score in [14] and in assay [20] were -1.18 (inactive) and -0.209, respectively.
